The full list was thinned out, with hits kept by preference.
Pf Dd2 growth: blocks in vitro growth of P. falciparum Dd2; Potency, µM (series often up to 28.9 µM), actives largely listed as inhibitors; 4.3% of 120,000 active; P. falciparum Dd2 growth, SYBR Green, 72 h; active = well fitted inhibition curve with a large enough effect; also: nearly all actives have a fitted effect of over 65% in size
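Infected erythrocytes (Dd2, 0.3% parasitemia, 2.5% hematocrit final) are added to compound in RPMI-1640/Albumax II medium, grown 72 h at 37C in low oxygen, then lysed with saponin/Triton-X containing SYBR Green and read by fluorescence.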
Hits are given with their value; – = inactive; ! = not confirmed by another sample; [ ] = dose if it differs, or a comment.

SMILES | Pf Dd2 growth
O=C(Nc1ccccc1F)C1c2ccccc2C(=O)N(Cc2ccccc2)C12CCCC2 (configuration not stated) | 11.2µM
CCNC(=O)c1cccnc1OC1CCN(Cc2ccccn2)C1 (configuration not stated) | –
CCc1ccc(N2CC(c3noc(-c4ccc(OC)nc4)n3)CC2=O)cc1 (configuration not stated) | –
Cc1ccc(Nc2c(-c3ccc(N4CCOCC4)cc3)nc3cccc(C)n23)cc1 | –
CCCC(=O)Nc1cc(C)c(O)c(-c2nc3ncccc3o2)c1 | –
CCOc1ccc2oc(=O)cc(CN3CCN(Cc4ccc(C)cc4)CC3)c2c1 | –
CC1=C(C(=O)OC(C)C)C(c2ccc([N+](=O)[O-])cc2)N2C(CC(=O)N3CCCC3)=CSC2=N1 (configuration not stated) | 2.8µM
Cc1cnc(-c2cccnc2)n1C1CCCN(C(=O)C2CC2)C1 (configuration not stated) | –
CC(C)C1=NS(=O)(=O)c2cc(NC(=O)c3ccco3)ccc2N1c1ccccc1 | –
COc1cccc(CN2CCCC(NC(=O)Nc3ccccc3OC)C2)c1 (configuration not stated) | –
CCc1nc2c(c(-c3ccc(O)cc3)n1)CN(Cc1ccccc1OC)CC2 | –
Cc1ccccc1Nc1c(-c2c(F)cccc2Cl)nc2ccc(Br)cn12 | 10µM
COCCN1CCCN(C(=O)C2CCCCC2)c2ccccc21 | –
CC(=O)Nc1ccc(CN2CCC3(CC2)NC(=O)c2ccccc2O3)cc1 | –
O=C(c1ccno1)N1CCOC[C@H](Oc2ccc(C(F)(F)F)cn2)C1 | –
C1=C(c2cc(-c3cccc4[nH]ccc34)cn3cncc23)CCOC1 | –
N#Cc1cccc(C(=O)N2CCCCCCNC(=O)[C@@H]3C[C@@H](c4nc(-c5cccnc5)no4)C[C@@H]32)c1 | –
C=CCCC(CN1CCCOCC1)Oc1ccc(-c2ccccc2)nn1 (configuration not stated) | 14µM
Cc1ccc(C2=NC3(CCN(C(=O)c4sccc4C)CC3)ON2)cc1 | –
Cc1nc(C2CCCN(C(=O)C3(C(N)=O)CC3)C2)cc(N2CCCC2)n1 (configuration not stated) | –
O=C(NC[C@H]1O[C@H](Cc2cc(-c3ccccc3)on2)CC[C@@H]1O)c1ccncc1 | –
CCOC(=O)C1=C(C)N=C2SC=C(CC(=O)Nc3ccc(OC)cc3)N2C1c1ccccc1F (configuration not stated) | 4.5µM
CN(Cc1cccc(CCN)c1)Cc1cnn(-c2ccc(F)cc2)c1 | 10µM
O=C(NCc1ccc(C(F)(F)F)cc1)C1CN(c2cccc(Cl)c2)C(=O)N1 (configuration not stated) | –
COc1ccccc1NC(=O)Cn1c(=O)n(-c2cccc(Cl)c2)c(=O)c2sc3ccccc3c21 | –
SMILES | Pf Dd2 growth
C[C@@H]1C(=O)O[C@H]2[C@H]1CC[C@@]1(C)Cc3sc(NS(=O)(=O)c4ccc(F)c(Cl)c4)nc3[C@@H](C)[C@H]21 | –
COCC1CN(C)CC12CCN(S(=O)(=O)c1cnc[nH]1)CC2 (configuration not stated) | –
Cc1ccc2nc(C3CCN(Cc4cccc(-c5cccnc5)c4)CC3)[nH]c(=O)c2c1 | 8.9µM!
O=C(CCC(F)(F)F)NC1CC(=O)N(CCCc2ccccc2)C1 (configuration not stated) | –
Cc1nc2c(c(-c3ccc(Cl)cc3)n1)CCN(C(=O)Nc1ccccc1)CC2 | –
CC1=C(C(=O)OC(C)C)C(c2cccs2)N2C(CC(=O)NC3CC3)=CSC2=N1 (configuration not stated) | –
COc1ccc(NC(=O)O[C@@H]2C=C[C@H](c3c(C)nn(-c4ccccc4C)c3C)C2)cc1 | –
COCCn1c(C)cnc1C1CCN(C(=O)c2ccc(OC)nc2)C1 (configuration not stated) | –
CCCCc1ccc(NC(=O)CN2C(=O)NC(c3ccc(C)cc3)C3=C2COC3=O)cc1 (configuration not stated) | –
COc1ccc(OC)c(NC(=O)C2CCN(C(=O)N3CC4CC(C3)[C@H]3CCCC(=O)N3C4)CC2)c1 (some centres not stated) | –
Cn1cnc(S(=O)(=O)N2CCC[C@H](n3c(=O)n(C)c4cccnc43)C2)c1 | –
O=C(CCNc1c(-c2ccc(F)cc2)nc2cnccn12)N1CCCCC1 | –
Cc1nnnn1CCCN1CCC2(CCC(=O)N(CC(C)O)C2)CC1 (configuration not stated) | –
CCCC1=Nc2cc(C(=O)NCCc3ccc(OC)cc3OC)ccc2Sc2ccccc21 | –
COc1cccc(NC(=O)c2sc3nc(C)c(C(=O)Nc4ccc(C)cc4C)c(-c4cccs4)c3c2N)c1 | 1.3µM
COc1ccc(Cl)cc1NC(=O)Cn1c(-c2ccccc2)nc(C)c(CCO)c1=O | –
O=C(NC1CCCCC1)c1ccc(Cn2c(SCc3ccc(F)cc3)nc3cccnc32)cc1 | –
COc1ccc2cc(C3CN(C(=O)c4cccc(CO)n4)CCO3)ccc2c1 (configuration not stated) | –
CCOc1ccc(-c2cc3c(=O)n(CCNC(=O)c4ccc(Cl)cc4)ccn3n2)cc1 | –
CC(C)c1nc2c(c(-c3ccc(O)cc3)n1)CCN(Cc1cccc3ccccc13)CC2 | 3.16µM
O=C(CC(F)(F)F)N1CCC(N2C(=O)C3(CCCC3)C2c2ccccc2)CC1 (configuration not stated) | 6.3µM
COc1cc2c(cc1OC)C(COc1ccccc1OC)N(C(=O)c1ccc(S(=O)(=O)N(C)C)cc1)CC2 (configuration not stated) | –
CCCN(CCC)CCNC(=O)C1CCN(c2nc3ccc(CC)cc3s2)CC1 | 7.1µM
CS(=O)(=O)N1CCN(C(=O)CCC2CCN(c3cc(NC4CC4)ncn3)CC2)CC1 | –
NC(=O)C1(NC(=O)c2ccc(S(=O)(=O)N3CCCC(O)C3)cc2)CCCC1 (configuration not stated) | –
SMILES | Pf Dd2 growth
CCCOc1ccc(CNC(=O)c2ccc(-n3c(C)cc4c3CCC(C)C4)cc2)cc1 (configuration not stated) | –[5.79 µM]
COCC(=O)N1CCc2nc(C)nc(-c3ccc(OC)cc3)c2C1 | –
COc1cc(NC(=O)CSc2ncccc2C(=O)OC(C)C)cc(OC)c1 | –
COc1cc(OC)cc(-c2onc(C)c2C(=O)NCc2ccc(F)c(F)c2)c1 | –
CCOC(=O)c1cccc(NC(=O)CCn2nc(C)c3c(C)n(-c4ccccc4)nc3c2=O)c1 | 2.5µM
COCCn1c(C)cnc1CC1CCN(C(=O)CCC2CCCC2)CC1 | –
O=C(NCc1ccc(F)cc1)c1nc(-c2ccc(Cl)cc2Cl)c2ccccn12 | –
CCc1ccc(NC(=O)Cn2c(N3CCCCC3)nc(C)c(C)c2=O)cc1 | –
COc1ccccc1-c1cc(C(=O)N2CCCC2)nn2cccc12 | –
CN1CC(=O)N(C2CCNCC2)Cc2c1ncnc2N1CCC(N2CCOCC2)CC1 | –
COc1ccccc1CCC(=O)N1[C@@H]2CC[C@H]1CC(NC(=O)c1cnc(C)cn1)C2 (some centres not stated) | –
C[C@@H]1CN(C(=O)c2ccc(-c3nnn(C)n3)cc2)C[C@@]1(O)C1CC1 | –
COc1ccc(-c2noc(CN(C(=O)c3ccccc3Cl)C(C)C)n2)cc1 | –
CCOC(=O)C1=C(CN2CCN(C)CC2)NC(=O)NC1c1ccc(F)cc1 (configuration not stated) | –
O=C(CCc1nc2ccccc2s1)N1CCC(c2noc(-c3ccccc3)n2)C1 (configuration not stated) | –[5.79 µM]

Source: PubChem BioAssay
